Results as given in PubChem BioAssay (EPA / NIEHS).
The source made the active and inactive calls. The calls were made as follows: active = hit-call score of the fitted dose curve at least 0.9, where 1 is the maximum; inactive = score below 0.9.

Experiments:
Settings in all cases: mRNA level, 48 h; actives raise or lower the signal
CYP2C9 (gene 1559) = assay: LTEA_HepaRG_CYP2C9: Life Technologies and Expression Analysis (LTEA) Assay for CYP2C9 using HepaRG (AID 2283484)
Procedure, shortened: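 Eight-point concentration-response (highest 100 uM, half-log dilutions) in HepaRG cells for 48 h; CYP2C9 expression by qRT-PCR normalized to ACTB, GAPDH, POLR2A. Bidirectional fit, DMSO baseline.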

CYP2E1 (gene 1571) = assay: LTEA_HepaRG_CYP2E1: Life Technologies and Expression Analysis (LTEA) Assay for CYP2E1 using HepaRG (AID 2283485)
Procedure, shortened: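 CYP2E1 transcript measured by Fluidigm qRT-PCR against three housekeeping genes in human HepaRG cells treated 48 h (top 100 uM, half-log steps, 0.5% DMSO vehicle). Gain or loss fitted relative to DMSO baseline.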

CYP4A11 (gene 1579) = assay: LTEA_HepaRG_CYP4A11: Life Technologies and Expression Analysis (LTEA) Assay for CYP4A11 using HepaRG (AID 2283486)
Procedure, shortened: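 Readout is CYP4A11 mRNA induction or suppression (qRT-PCR, ACTB/GAPDH/POLR2A normalization) in human HepaRG cells after 48 h chemical treatment, concentrations to 100 uM in 0.5% DMSO, fitted bidirectionally against vehicle.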

[1] = read-out: Cytochrome P450 3A4 (Homo sapiens) (UniProt P08684); assay: LTEA_HepaRG_CYP3A4: Life Technologies and Expression Analysis (LTEA) Assay for CYP3A4 using HepaRG (AID 2283487)
Procedure, shortened: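 In a human hepatic line (HepaRG), duplicate wells were treated 48 h with up to 100 uM chemical in half-log dilutions. Endpoint: CYP3A4 mRNA induction or loss relative to 0.5% DMSO vehicle, by qRT-PCR.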

[2] = read-out: DNA damage-inducible transcript 3 (DDIT3), DDIT3 (gene 1649); assay: LTEA_HepaRG_DDIT3: Life Technologies and Expression Analysis (LTEA) Assay for DNA damage-inducible transcript 3 (DDIT3) using HepaRG (AID 2283488)
Procedure, shortened: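 DDIT3 transcript was quantified by qRT-PCR with ACTB/GAPDH/POLR2A normalization after 48 h chemical treatment of differentiated HepaRG cells in 0.5% DMSO. Dosing was eight-point, half-log, top 100 uM, duplicate wells. Curves fitted bidirectionally versus DMSO.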

[3] = read-out: Pro-epidermal growth factor (Homo sapiens) (UniProt P01133); assay: LTEA_HepaRG_EGF: Life Technologies and Expression Analysis (LTEA) Assay for Epidermal growth factor (EGF) using HepaRG (AID 2283489)
Procedure, shortened: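 EGF expression changes in human HepaRG cells are scored by bidirectional fitting relative to 0.5% DMSO controls. Chemicals are tested at eight half-log concentrations up to 100 uM for 48 h in serum-free induction medium.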

[4] = read-out: Early growth response protein 1 (EGR1) transcription factor, EGR1 (gene 1958); assay: LTEA_HepaRG_EGR1: Life Technologies and Expression Analysis (LTEA) Assay for Early growth response protein 1 (EGR1) transcription factor using HepaRG (AID 2283490)
Procedure, shortened: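 EGR1 expression change in human HepaRG after 48 h chemical exposure, assessed by housekeeping-normalized qRT-PCR; concentration-response up to 100 uM, fitted in both directions against DMSO controls.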

[5] = read-out: Ezrin (EZR), EZR (gene 7430); assay: LTEA_HepaRG_EZR: Life Technologies and Expression Analysis (LTEA) Assay for Ezrin (EZR) using HepaRG (AID 2283491)
Procedure, shortened: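 Gain or loss of EZR mRNA is scored relative to 0.5% DMSO in human HepaRG cultures treated 48 h with test chemicals in duplicate, eight half-log concentrations from 100 uM.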

[6] = read-out: Cytochrome P450 3A7 (Homo sapiens) (UniProt P24462); assay: LTEA_HepaRG_CYP3A7: Life Technologies and Expression Analysis (LTEA) Assay for CYP3A7 using HepaRG (AID 2283492)
Procedure, shortened: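 Cells were thawed, plated, cultured 48 h, then treated for a further 48 h with chemicals (eight-point half-log series from 100 uM, 0.5% DMSO). RNA was isolated and CYP3A7 expression quantified by qRT-PCR normalised to ACTB, GAPDH and POLR2A.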

CYP3A5 (gene 1577) = assay: LTEA_HepaRG_CYP3A5: Life Technologies and Expression Analysis (LTEA) Assay for CYP3A5 using HepaRG (AID 2283493)
Procedure, shortened: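 mRNA levels were quantified by qRT-PCR on Fluidigm arrays and normalized to three housekeeping genes. Differentiated HepaRG cells received 48 h exposure (top 100 uM, half-log steps, 0.5% DMSO vehicle, duplicate); bidirectional fitting versus DMSO.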

Measured: AC50

Cytochrome P450 3A7 (Homo sapiens), sequence (P24462 whole entry, looked up): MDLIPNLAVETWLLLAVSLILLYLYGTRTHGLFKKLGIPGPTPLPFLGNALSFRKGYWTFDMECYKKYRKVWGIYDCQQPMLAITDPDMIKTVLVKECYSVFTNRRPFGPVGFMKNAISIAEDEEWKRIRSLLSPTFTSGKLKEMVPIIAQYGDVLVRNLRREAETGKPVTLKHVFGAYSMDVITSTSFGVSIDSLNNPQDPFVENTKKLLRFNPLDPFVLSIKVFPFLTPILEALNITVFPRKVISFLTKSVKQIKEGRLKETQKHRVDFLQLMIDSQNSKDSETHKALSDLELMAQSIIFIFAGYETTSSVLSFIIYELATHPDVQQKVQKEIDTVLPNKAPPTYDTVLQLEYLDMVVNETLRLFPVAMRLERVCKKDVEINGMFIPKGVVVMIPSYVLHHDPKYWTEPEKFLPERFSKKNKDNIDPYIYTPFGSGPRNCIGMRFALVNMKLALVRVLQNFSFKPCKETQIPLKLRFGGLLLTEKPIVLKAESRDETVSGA
Cytochrome P450 3A4 (Homo sapiens), sequence (P08684 whole entry, looked up): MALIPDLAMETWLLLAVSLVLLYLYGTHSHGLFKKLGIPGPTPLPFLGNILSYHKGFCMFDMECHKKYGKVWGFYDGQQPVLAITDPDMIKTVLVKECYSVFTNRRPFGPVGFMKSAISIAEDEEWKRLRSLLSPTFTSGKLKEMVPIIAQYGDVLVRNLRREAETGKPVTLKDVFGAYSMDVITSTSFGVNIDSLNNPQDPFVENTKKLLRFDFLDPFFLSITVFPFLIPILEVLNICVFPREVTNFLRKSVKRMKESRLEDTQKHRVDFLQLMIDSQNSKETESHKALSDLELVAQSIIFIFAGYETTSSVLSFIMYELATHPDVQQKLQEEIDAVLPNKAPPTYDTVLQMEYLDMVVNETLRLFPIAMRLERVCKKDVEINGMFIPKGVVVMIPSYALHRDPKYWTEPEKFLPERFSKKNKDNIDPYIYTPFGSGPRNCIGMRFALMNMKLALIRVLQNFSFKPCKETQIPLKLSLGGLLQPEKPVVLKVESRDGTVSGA

CCc1ccc(O)c(C(C)(C)C)c1
inactive: all assays above

NC(N)=O
inactive: all assays above

Cn1cc[nH]c1=S
not listed: [1] | [6] | CYP3A5 (gene 1577)
inactive: all other assays above

OCCOCCOCCO
inactive: all assays above

COc1cc2c(c(OC)c1OC)-c1ccc(OC)c(=O)cc1[C@@H](NC(C)=O)CC2
active: CYP2C9 (gene 1559) 0.0777 µM | CYP2E1 (gene 1571) 0.0817 µM | CYP4A11 (gene 1579) 0.0804 µM | CYP3A5 (gene 1577) 0.0995 µM
inactive: [2] | [3] | [4] | [5]

CCCCN1C(=O)[C@@H]([C@H](O)C2CCCCC2)NC(=O)C12CCN(Cc1ccc(Oc3ccc(C(=O)O)cc3)cc1)CC2
inactive: [4] | [5]
active: CYP2C9 (gene 1559) 1.7 µM | CYP2E1 (gene 1571) 3.86 µM | CYP4A11 (gene 1579) 2.41 µM | [1] 1.82 µM | [2] 3.66 µM | [3] 9.39 µM | [6] 2.38 µM | CYP3A5 (gene 1577) 1.9 µM

OC[C@H]1O[C@@](CO)(O[C@H]2O[C@H](CO)[C@@H](O)[C@H](O)[C@H]2O)[C@@H](O)[C@@H]1O
inactive: all assays above

CCCCCCCCN(C)C
inactive: all assays above

O=C(O)[C@H](O)[C@@H](O)C(=O)O
inactive: [2] | [3] | [4] | [5]

CCCCCCCCCCCCCCO
inactive: all assays above

O=C1CN(N=Cc2ccc([N+](=O)[O-])o2)C(=O)N1
active: CYP2E1 (gene 1571) 52.7 µM | CYP4A11 (gene 1579) 45.7 µM | [2] 80.7 µM
not listed: [1]
inactive: all other assays above

CCCCC(CC)C(=O)OCCOCCOCCOC(=O)C(CC)CCCC (stereo not given)
active: CYP4A11 (gene 1579) 50 µM
inactive: all other assays above

CCn1nc(C)c2c1C(=O)NCC(c1ccc(O)cc1)=N2
active: CYP4A11 (gene 1579) 27.9 µM | [1] 29.9 µM | [6] 34.1 µM
inactive: all other assays above

CCCCCCCC1CCC(=O)O1 (stereo not given)
inactive: [2] | [3] | [4] | [5]

c1ccc2ncccc2c1
not listed: CYP2C9 (gene 1559)
inactive: all other assays above

CCCC(CCC)C(=O)O
inactive: all assays above

c1ccc2c(c1)-c1cccc3c1c-2cc1ccccc13
inactive: [3]
active: CYP2C9 (gene 1559) 18.1 µM | CYP2E1 (gene 1571) 14.7 µM | CYP4A11 (gene 1579) 26.1 µM | [1] 7.02 µM | [2] 7.35 µM | [4] 0.404 µM | [6] 13 µM | CYP3A5 (gene 1577) 5.37 µM

Cc1nccn1-c1ccc(Sc2cccc(C3(C(N)=O)CCOCC3)c2)cc1
inactive: [5]
active: CYP2C9 (gene 1559) 12.2 µM | CYP2E1 (gene 1571) 6.52 µM | CYP4A11 (gene 1579) 4.94 µM | [1] 13.4 µM | [2] 4.47 µM | [3] 32.8 µM | [4] 21.9 µM | [6] 10.4 µM | CYP3A5 (gene 1577) 19.5 µM
